About 18,000 (5.8%) of roughly 310,000 compounds were called active. Where a call stands in place of a potency, no number is given. Not shown: some 22% with an inconclusive outcome. Calls come from the whole dose curve; as a rule, active = well fitted inhibition curve with a large enough effect; inconclusive = small, poorly fitted or top-dose-only effect, or another doubt; inactive = no such curve, though single readings can be large or run the other way. For the sample, actives were picked, then their nearest neighbours and some compounds at random.

The values below come from PubChem BioAssay AID504832 (National Center for Advancing Translational Sciences (NCATS), 2011).
Potency is the fitted concentration of half-maximal effect.

This experiment is described as follows: Primary qHTS for delayed death inhibitors of the malarial parasite plastid, 48 hour incubation. As to conditions: P. falciparum luciferase growth in erythrocytes; series mostly up to 28.7 µM. In a few lines: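 Cell-based growth assay: transgenic P. falciparum expressing firefly luciferase, cultured in red cells within RPMI 1640 containing 0.5% w/v Albumax, 24 mM bicarbonate and gentamycin. A drop in luciferase activity indicates inhibition.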
(qHTS replaces the single test concentration by a dilution series.)
As for `Cn1c(CCNS(=O)(=O)c2ccc(F)cc2)nnc1SCc1cccnc1`, the Potency entry was “inactive”.
On the same count and under the same terms, the result for `N#C[C@]1(S(=O)(=O)c2ccccc2)C[C@@H]2ON=C(c3cccc(Br)c3)[C@@H]2C1` reads “inactive”.
`Cc1ccccc1C(=O)N1CCC(C(=O)Oc2ccc(C#N)cc2)CC1`: the Potency entry was “inactive”.
As to `Cc1ccc(OCCNC(=O)CNC(=O)c2ccc(C)c(C)c2)cc1`, the Potency entry is “inactive”.
As for `O=C1C(=O)N(CCN2CCOCC2)C(c2cccc(Cl)c2)/C1=C(/O)c1ccc2c(c1)OCO2` (configuration not stated), the Potency entry was “inactive”.
For the compound `Cc1cc(-c2ccc(S(=O)(=O)N3CCc4ccccc4C3)s2)on1`, the Potency entry was “inactive”.
Regarding `O=C(Cn1nc(CNc2ccc(Cl)cc2)[n+]2c1CCCCC2)c1ccc(Cl)cc1`, the Potency is 1.04 µM (active).
Take `Cc1ccccc1/C=C\c1nc(O)c([N+](=O)[O-])c(=O)[nH]1`: the activity change, negative = inhibition was -10.1% [at 0.00184 µM] (inactive).
As to `CCCc1cc(=O)[nH]c(SCC(=O)N2C(C)CCCC2C)n1` (configuration not stated), the Potency result was “inactive”.
For `Cc1ccc(NS(=O)(=O)c2ccc(C(C)(C)C)cc2)cn1`, the Potency result was “inactive”.
Consider `Cc1ccc(S(=O)Cc2ccc(C(=O)N3CCN(C4CCCCC4)CC3)o2)cc1` (configuration not stated), for which the Potency entry is “inactive”.
As for `COc1cc2c(cc1OC)C(c1cccc([N+](=O)[O-])c1)=NCC2`, the Potency entry was “inactive”.
As for `O=C(c1ccc(Br)o1)N1CCN(CCOc2ccccc2)CC1`, the Potency entry is “inactive”.
On the same count and under the same terms, for `COc1ccc(CC2(CO)CCN(Cc3cnn(C)c3)CC2)cc1` the value was “inactive”; for `Cn1ccnc1SCC(=O)Nc1ccc2c(c1)OCCO2`, “inactive”.
The same measure, in the same setting: for `OC(Cn1c2ccccc2c2ccccc21)C[n+]1ccccc1` (configuration not stated) the value was 7.38 µM (active).
On to `COc1ccccc1C1SCCN1C(=O)c1ccc([N+](=O)[O-])cc1` (configuration not stated), for which the Potency entry was “inactive”.
For `CCC(=O)Nc1c(S(=O)(=O)c2ccccc2)c2nc3ccccc3nc2n1Cc1ccccc1`, the Potency entry was “inactive”.
With `O=C(Nc1ccccc1Cl)NC1(C(=O)N2CCOCC2)CCCCC1`, the Potency entry is “inactive”.
Turning to `Cc1cc(C)n(CCNS(=O)(=O)c2ccc(Cl)cc2)n1`, the Potency result is “inactive”.
With `C=CCOC(=O)C1=C(C)NC(SCC(=O)OCC)=C(C#N)C1c1ccc(C)cc1` (configuration not stated), the Potency result was “inactive”.
As for `COc1cccc(-c2nnc(SCCOc3ccc4c(C)cc(=O)oc4c3)o2)c1`, the Potency entry is “inactive”.
Consider `COC(=O)c1ccc(C(=O)NC2CC(C)(C)Cc3c2cnn3-c2ccc(F)cc2)nc1` (configuration not stated), for which the Potency entry is “inactive”.
On to `COCCN1CCn2c(nc3cc(NS(C)(=O)=O)ccc32)C1`, for which the Potency result is “inactive”.
Consider `O=C(NCCCn1ccnc1)/C(=C\c1ccccc1F)NC(=O)c1ccccc1`, for which the Potency entry was “inactive”.
`O=c1[nH]c(/C=C\c2cccc(C(F)(F)F)c2)nc(O)c1[N+](=O)[O-]`: the Potency was 9.28 µM (active).
Same read-out and setting: for `CCOC(=O)c1c(C)oc2ccc(OCC(=O)N(CC)CC)cc12` the value was “inactive”; for `CC(=O)c1ccc2c(c1)c1ccccc1n2CC(C)C`, “inactive”; for `COc1ccc(CCNS(=O)(=O)c2cc3c(cc2C)NC(=O)CO3)cc1OC`, “inactive”.
Still for that read-out and setting: the result for `Cc1ccc(C(=O)Nc2ccc(C)c(S(=O)(=O)N(C)C)c2)s1` reads “inactive”; that for `Oc1c(C(c2ccccn2)N2CCOCC2)ccc2cccnc12` (configuration not stated), 9.28 µM (active); that for `Cc1ccc(Cn2nnc3c(=O)n(CC(=O)N4CCCCC4)cnc32)cc1`, “inactive”.
On to `COc1ccc(S(=O)(=O)NCc2ccc(C(=O)N3CCC4(CC3)OCCO4)cc2)cc1`, for which the Potency result was “inactive”.
Take `CC(C)c1ccc(S(=O)(=O)NC2CCCC2)cc1`: the Potency result was “inactive”.
In the case of `Cc1cccc(NC(=O)COC(=O)CCc2ccccc2)c1C`, the Potency result is “inactive”.
As to `CC(=O)c1c(C)n(-c2ccc(C)cc2)c2ccc(O)cc12`, the Potency entry was “inactive”.
The same measure, in the same setting: the result for `CC1(C)O[C@H]2CC(=O)OCC23[C@H]2CC[C@@]4(C)[C@H](c5ccoc5)OC(=O)[C@H]5O[C@]54[C@]2(C)C(=O)C[C@@H]13` (some centres not stated) reads “inactive”; that for `CCC(Cc1ccccc1)NS(=O)(=O)c1ccc2c(c1)NC(=O)CS2` (configuration not stated), “inactive”; that for `CC1(C)CC(N2CCN(C(c3ccccc3)c3ccccc3)CC2)=CC(=[N+]2CCCCC2)C1`, 0.415 µM (active).
On to `Cc1ccc(C)c(S(=O)(=O)N2CCN(C(=O)Nc3ccccc3)CC2)c1`, for which the Potency result was “inactive”.
`O=c1cc(O)c(-c2cccc(C(F)(F)F)c2)c(Cl)[nH]1`: the Potency result was “inactive”.
For the compound `CCc1ccc2c(c1)C(c1ccc([N+](=O)[O-])cc1)=NNC(c1ccccc1)=N2`, the Potency result is “inactive”.
For the compound `COc1ccccc1/C=C/CN1CCC(CO)(Cc2ccccc2)CC1`, the Potency was 11.7 µM (active).
For the compound `COc1ccc(CNC(=O)C(=O)N2CCC3(CC2)OCCN3S(=O)(=O)c2ccc(C)cc2)cc1`, the Potency entry is “inactive”.
The same measure, in the same setting: the result for `CCOC(=O)c1c(N)n(Cc2ccccc2)c2nc3ccccc3nc12` reads 9.28 µM (active).
On the same count and under the same terms, the result for `COCC(C)OC(=O)c1c(N)n(CCCN2CCOCC2)c2nc3ccccc3nc12` (configuration not stated) reads “inactive”; that for `O=C(CN(C(=O)CNC(=O)c1cccs1)c1cccc(F)c1)NC1CCCCC1`, “inactive”; that for `COc1cccc(/C=C/C(=O)OCC(=O)N2CCCc3ccccc32)c1`, “inactive”.
Turning to `O=C(CN1CCN(c2nc(-c3ccccc3)cs2)CC1)NCc1ccc2c(c1)OCO2`, the Potency result is “inactive”.
As to `O=C(Cn1ncc(N2CCCC2)c(Br)c1=O)c1ccc(Cl)cc1`, the Potency result is “inactive”.
For the compound `CC(C)C[C@H](NC(=O)C1CCC(CNC(=O)[C@@H]2CCCN2C(=O)OC(C)(C)C)CC1)C(=O)O` (some centres not stated), the Potency entry is “inactive”.
On to `CC(=O)c1c(C)n(-c2ccc(N(C)C)cc2)c2ccc(OCC(N)=O)cc12`, for which the Potency is 11.7 µM (active).
Turning to `CCc1noc(C)c1C(=O)N1CCCSC1=Nc1ccccc1OC`, the Potency entry is “inactive”.
For the compound `Cc1ccc(NC(=O)CNCc2ccccn2)cc1S(=O)(=O)N(C)C`, the Potency is 16.5 µM (active).
For `Cc1ccc(NC(=O)c2cccs2)cc1S(=O)(=O)N(C)C`, the Potency entry was “inactive”.
`Cc1c(C)c2ccc(OCC(=O)N3CCN(c4cccc(Cl)c4)CC3)cc2oc1=O`: the Potency entry was “inactive”.
Regarding `CC(O)c1nc2ccccc2n1Cc1ccc([N+](=O)[O-])cc1` (configuration not stated), the Potency entry was “inactive”.
Same read-out and setting: the result for `O=C(c1cccnc1NCc1ccccc1)N1CCOCC1` reads “inactive”; that for `CC(C)(C)c1nc(NCC2CCCO2)c2nnn(Cc3ccccc3)c2n1` (configuration not stated), “inactive”.
As for `CC(C)c1ccc(C(=O)OC2CCOC2=O)cc1` (configuration not stated), the Potency entry was “inactive”.
Same read-out and setting: the result for `CCCC(NC(=O)c1ccccc1)c1nc2ccccc2n1Cc1ccc(C(=O)OC)o1` (configuration not stated) reads 13.1 µM (active); that for `CC1(C)CC(=O)C=C(N2CCCC2)C1`, “inactive”.
As to `COc1cccc(-c2cc3nc4c(c(N5CCC6(CC5)OCCO6)n3n2)CCCC4)c1`, the Potency was 2.94 µM (active).
Regarding `CCc1ccc2c(c1)C1(NN=C(c3ccccc3)S1)C(=O)N2` (configuration not stated), the Potency is 3.7 µM (active).
For `O=C1Nc2ccccc2C12Nc1ccccc1S2` (configuration not stated), the Potency entry is “inactive”.
Consider `O=C(/C=C/c1cccs1)c1cc(Cl)ccc1OC(=O)N1CCOCC1`, for which the Potency was 10.4 µM (active).
As to `C=CCC1(C#N)C(=S)NC(C)=C(C(=O)OCC)C1c1ccccc1` (configuration not stated), the Potency is 1.47 µM (active).
In the case of `CC1CCCC(C)N1C(=O)CN1CCN(c2nc(-c3ccc(F)cc3)cs2)CC1` (configuration not stated), the Potency was 11.7 µM (active).
As for `COc1ccc(NC(=O)c2cccc3c2C(=O)N(CC2CCCO2)C3)cc1OC` (configuration not stated), the Potency result was “inactive”.
For `O=C(O)c1cccc(S(=O)(=O)N2CC=C(c3ccccc3)CC2)c1`, the Potency result was “inactive”.
As for `CCC(C)(C)NC(=O)CN(C(=O)CCC(=O)Nc1nccs1)c1ccc2c(c1)OCO2`, the Potency entry is “inactive”.
For `CCCn1c(C(Cc2ccccc2)NC(=O)COC)nc2ccccc21` (configuration not stated), the Potency result was “inactive”.
In the case of `CC1CC(C)(C)NC(=S)N1CCC(=O)N1CCN(Cc2ccccc2)CC1` (configuration not stated), the Potency result is “inactive”.
With `CC1CC(=S)Nc2ccccc2N1Cc1ccccc1` (configuration not stated), the Potency is 10.4 µM (active).
With `CN(C(=O)COC(=O)c1nc(Cl)ccc1Cl)C1CCS(=O)(=O)C1` (configuration not stated), the Potency entry was “inactive”.
On to `CC1CC(=O)Nc2ccccc2N1S(=O)(=O)c1cccs1` (configuration not stated), for which the Potency entry was “inactive”.
On to `CCOc1ccc(CN2CCN(CCCc3ccccc3)C(CCO)C2)cc1` (configuration not stated), for which the Potency result was “inactive”.
On to `CC(=O)c1cccc(CN2CCC(CO)(Cc3ccccc3)CC2)c1`, for which the Potency entry was “inactive”.
On to `O=C(Oc1cccc(C(=S)N2CCOCC2)c1)c1cccc(Cl)c1`, for which the Potency result was “inactive”.
Regarding `O=C1CC(N2CCN(C(c3ccccc3)c3ccccc3)CC2)C(=O)N1` (configuration not stated), the Potency entry was “inactive”.
Take `CC(C)(C)c1ccc(Cn2nnc3c(=O)[nH]c(C4CCCN(C(=O)c5ccco5)C4)nc32)cc1` (configuration not stated): the Potency is 0.828 µM (active).
Take `Cc1ccc(C)c(NC(=O)c2cc(-c3cc(C)cc(C)c3O)n[nH]2)c1`: the activity change, negative = inhibition was -16% [at 0.00184 µM] (inactive).
`Cc1nc2sc(C(c3ccco3)N3CCOCC3)c(O)n2n1` (configuration not stated): the Potency entry is “inactive”.
Still for that read-out and setting: the result for `CC(C(=O)NC1CCCC1)N1CCN(S(=O)(=O)c2ccccc2Cl)CC1` (configuration not stated) reads “inactive”; that for `Cc1cc(=O)oc2cc(OCCC[n+]3ccccc3)ccc12`, 5.22 µM (active); that for `CC(=O)Nc1ccc(NS(=O)(=O)c2ccc3c(c2)NC(=O)CC(=O)N3)cc1`, “inactive”.
Consider `CC(Oc1ccccc1)C(=O)Nc1c2c(nn1-c1ccccc1)CS(=O)C2` (configuration not stated), for which the Potency result is “inactive”.
Same read-out and setting: for `CCOC(=O)c1cc(S(=O)(=O)NCCc2ccc(OC)c(OC)c2)cn1C` the value was “inactive”; for `CCOC(=O)C1=C(C)NC(=O)NC1c1ccccc1` (configuration not stated), “inactive”.
`CCS(=O)(=O)C1=NSC2=NC(=O)/C(=C\c3ccc(OS(=O)(=O)c4ccccc4)cc3)C(=N)N21`: the Potency result is “inactive”.
On the same count and under the same terms, the result for `COC(=O)c1ccc(NCC(=O)N2CCCCCC2)cc1` reads “inactive”.
With `Cn1c(CCc2ccccc2)nnc1SCC(N)=O`, the Potency result was “inactive”.
Turning to `O=C1c2ccccc2S(=O)(=O)N1CC(O)Cn1c2ccccc2c2ccccc21` (configuration not stated), the Potency result was “inactive”.
With `CC(C)CC(=O)Nc1nnc(S(=O)(=O)N(C)c2ccc(Cl)cc2)s1`, the Potency entry was “inactive”.
Regarding `O=C(c1cccs1)N1CCN(C(=O)N2CCOCC2)CC1`, the Potency result is “inactive”.
The same measure, in the same setting: for `COc1ccc(C(=O)N2CCc3cc(OC)c(OC)cc3C2c2cccc([N+](=O)[O-])c2)cc1` (configuration not stated) the value was 6.57 µM (active).
On to `Cc1cc(=O)oc2ccc(OCC(=O)O)cc12`, for which the Potency entry was “inactive”.
In the case of `Cc1c(C(=O)Nc2ccccn2)oc2ccc(Br)cc12`, the Potency result was “inactive”.
Consider `CCN(CC(=O)Nc1ccccc1OC)C(=O)CC1CC2CCC1C2` (configuration not stated), for which the Potency entry is “inactive”.
Consider `O=C(NC1CCCCC1)c1ccc(-c2ccc(Cl)cc2)o1`, for which the Potency entry is “inactive”.
Same read-out and setting: the result for `Cc1sc2ncn(CC(=O)NCCCC(=O)N(C)Cc3ccccc3)c(=O)c2c1C` reads “inactive”; that for `Cc1nc2cc(-c3ccc(F)cc3)nn2c(N2CCOCC2)c1C`, “inactive”.
